# Source: PubChem BioAssay (National Center for Advancing Translational Sciences (NCATS))
# Rows were chosen to be rich in hits. Some 3.6% of all compounds tested hit in one or more screens of this group.
# NTMT1 inhibitor – Primary qHTS for Inhibitors of N-terminal methyltransferase 1 (NTMT1): MTaseGlo Assay; N-terminal Xaa-Pro-Lys N-methyltransferase 1 (Homo sapiens), Q9BV86; NTMT1 MTase-Glo SAH luminescence, purified enzyme; Potency, µM (titrated, usually from 114 µM), without a hit: at the top dose activity change, negative = inhibition, hits mostly inhibitors; 59,000 tested, 2.5% active; AID 1645870, 2021;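 also: plate controls were DMSO vehicle for no effect and no enzyme for full effect; nearly all actives have a fitted effect of over 65% in size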
# Target sequence (Q9BV86 whole entry, looked up): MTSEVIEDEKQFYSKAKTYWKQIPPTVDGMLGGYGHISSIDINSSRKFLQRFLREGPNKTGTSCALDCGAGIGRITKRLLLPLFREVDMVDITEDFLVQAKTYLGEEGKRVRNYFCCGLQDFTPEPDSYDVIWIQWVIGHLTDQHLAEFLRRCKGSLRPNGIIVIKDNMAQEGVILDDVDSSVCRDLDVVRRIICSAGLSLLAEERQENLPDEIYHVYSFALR
# GALC G270D act – A Novel Cell-Based Assay to Identify Small Molecules for B -Galactocerebrosidase; P54803; 145M-Twi-hGALC-G270D cells (Twitcher mouse brain line with human GALC G270D), HMU-beta-Gal fluorescence, 48 h; Potency, µM (series often up to 57.5 µM), hits mostly activators; 45,000 tested, 0.1% active; AID 1159614, 2016; also: 0% is about no effect; nearly all actives have a fitted effect of over 65% in size
#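 Fluorogenic HMU-b-Gal hydrolysis (0.1 mM final, pH 5.2 citrate-phosphate with 1 mg/mL sodium taurocholate; carbonate stop buffer) measures mutant GALC activity after compound treatment of live 145M-Twi Twitcher brain cells stably carrying human GALC-G270D, with wild-type GALC line alongside; activation sought.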
# SKOV3 invasion – Primary qHTS assay for Inhibitors of ovarian cancer metastasis using an organotypic tumor microenvironment (TME) model. Potency, µM (titrated, usually from 45.8 µM), without a hit: top-dose activity change, negative = inhibition, actives largely listed as inhibitors. SKOV3ip1-GFP adhesion/invasion on 3D omental model, fluorescence. 46,000 tested, 0.1% active. AID 1963576, 2024;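 also: plate controls were DMSO wells for no effect and tomatine positive control wells for full effect; nearly all actives have a fitted effect of over 65% in size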
#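 Primary human omental fibroblast/mesothelial 3D culture pre-formed 48 h. SKOV3ip1-GFP cells added with compounds (0.36-46 umol/L), incubated 2 h RT/16 h 37 C, fixed; GFP cells quantified at 488/509 nm.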
# pS6 MEF inh – Acumen qHTS Assay for Inhibitors of the mTORC1 Signaling Pathway in MEF (Tsc2-/-, p53-/-) Cells: Sytravon. Tsc2-/- p53-/- MEF, phospho-rpS6 immunofluorescence/PI, 24 h. 44,000 tested, 0.78% active. AID 493208, 2011. Potency, µM (top dose mostly 38.3 µM), for inactives: at the top dose activity change, negative = inhibition, actives largely listed as inhibitors;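 also: plate controls were DMSO for no effect and rapamycin for full effect; nearly all actives have a fitted effect of over 50% in size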
#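 Cell-based qHTS: Tsc2-/- p53-/- MEF, 24 h cpd, 37 °C; fix/perm, anti-phospho-S6 Alexa-488 + PI; Acumen 488 nm scan; pS6/PI ratio, % positive cells; rapamycin 7.5 nM = inhibition ref; PI count = viability.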
# PMP22 txn prim – Cell-based coincidence reporter assay to measure PMP22 gene transcription in S16 Pmp22-F2sN cells - Primary screen | S16 Pmp22-F2sN Schwann cells, FLuc/NLuc coincidence luminescence, 24 h | 43,000 tested, 2% active | Potency, µM (titrated, usually from 57.5 µM), inactives show at the highest dose activity change, negative = inhibition, usual class: inhibitors; active = clear falling dose curves in both reporters; inconclusive = both reporters move, but less clearly or upward; inactive = either reporter flat; the % is the NLuc reporter signal; also: % is scaled to controls: 0 for no effect and ±100 for the full control effect
#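 Luminescent read-out of sequential FLuc and NLuc signals from a reporter embedded in the Pmp22 3' UTR of S16 Schwann cells, taken after 24 h compound exposure at 37C; compounds reducing both signals score as inhibitors of expression.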
# S16 F2sN tox – Cell viability qHTS assay in S16 Pmp22-F2sN cells; AID 1508642, 2021; Potency, µM (top dose mostly 57.5 µM), without a hit: at the highest dose activity change, negative = cytotoxicity, actives largely listed as cytotoxic; S16 Pmp22-F2sN Schwann cells (luciferase reporters placed in the Pmp22 gene) viability, CellTiter-Glo, 24 h; 43,000 tested, 0.48% active; also: % is scaled to controls: 0 for no effect and ±100 for the full control effect; nearly all actives have a fitted effect of over 65% in size
#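 S16 Schwann cells carrying the Pmp22-F2sN reporter, seeded in 1536-well format, were exposed to library compounds for 24 h at 37C. Viability was read as CellTiter-Glo luminescence after 15 min at room temperature.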
# An asterisk follows results filed as active; i = inactive; u = inconclusive; x = no result given; [ ] = another dose, or the depositor's remark. Unless noted, calls follow the shape of the dose curve; as a rule, active = well fitted curve in the direction sought with a large enough effect; inconclusive = small, poorly fitted or top-dose-only effect, or another doubt; inactive = no such curve, though single readings can be large; an effect the other way counts as inactive or inconclusive. Potency is read from the fitted curve at half-maximal effect.
SMILES,NTMT1 inhibitor,GALC G270D act,SKOV3 invasion,pS6 MEF inh,PMP22 txn prim,S16 F2sN tox
COc1ccc(CNC(=O)Cn2c(SCC(=O)Nc3ccc(C)c(C)c3)nc3ccccc32)cc1,4.2%,i,u,16.5µM*,u,-29.1%
O=c1oc2ccccc2c(O)c1C(CC(O)c1ccc(-c2ccc(Br)cc2)cc1)c1ccccc1 (stereo not drawn),89.1µM*,i,x,x,x,x
COc1cc2cc(c1Cl)N(C)C(=O)C[C@H](OC(=O)C(C)C)[C@]1(C)O[C@@H]1[C@H](C)[C@@H]1C[C@@](O)(NC(=O)O1)[C@H](OC)/C=C/C=C(\C)C2,12.3%,x,x,x,x,x
N#Cc1ccc([C@H]2CCCC[C@H]2O)cc1C(F)(F)F,-2.9%[57.5 µM],x,x,x,x,x
CC1=CC(=O)[C@@H](O)[C@@]2(C)C1C[C@H]1OC(=O)[C@H](O)[C@@]3(O)[C@@H](C)[C@@H](O)[C@H](O)C2[C@@]13C (stereo partly drawn),5.1%[29.8 µM],x,x,x,x,x
COc1ccc(N2CCN(C(=O)C3CCCN(S(=O)(=O)c4ccc5c(c4)CCCN5C(C)=O)C3)CC2)cc1 (stereo not drawn),-1.1%,i,i,7.36µM*,14.1µM*,u
Oc1ccc2c(c1)C13CCCC[C@H]1[C@@H](C2)N(CC1CCC1)CC3,-15.4%[57.5 µM],x,x,x,x,x
Cc1c(C(c2ccc(F)cc2)c2c(O)c3ccccc3oc2=O)c(=O)n(-c2ccccc2)n1C (stereo not drawn),9.4%,i,-8.1%,-15.4%,1.7%,-5.0%
CCOC(=O)c1c(C(C#N)=CN)c2ccc(Cl)c(Cl)c2n1C,79.4µM*,x,-22.0%,x,x,x
CN1CCCC1CCOC(c1cc2nccc(C(=O)O)c2[nH]1)c1ccccc1Cl (stereo not drawn),9.4%[57.5 µM],x,x,x,x,x
O=C(c1ccccc1)c1ccc2nc(N3CCN(c4ccc(F)cc4)CC3)c3nncn3c2c1,15.2%,i,7.2%,4.14µM*,u,16.4%
Cc1ccc(NC(=O)CSc2nc(-c3ccco3)cc(C(F)(F)F)n2)c(C)c1,-0.2%,i,u,0.826µM*,u,u
CC1Oc2cc3c(-c4c(O)cc(O)c5c(O)c6c(cc45)OC(C)C(C)C6=O)c(O)cc(O)c3c(O)c2C(=O)C1C (stereo not drawn),17.8µM*,x,x,x,x,x
